Bioassay records: PubChem, National Center for Advancing Translational Sciences (NCATS)
TrxR1 inh-1 – inhibitors of rat thioredoxin reductase 1; O89049; recombinant rTrxR1, NADPH fluorescence consumption, selenite substrate; Potency, µM (series often up to 114 µM), inactives show top-dose activity change, negative = inhibition, most hits filed as inhibitors; hit rate 1% among 390,000; AID 588453; also: potency is read from the fitted curve at half-maximal effect; % is scaled to controls: 0 for no effect and ±100 for the full control effect; nearly all actives have a fitted effect of over 65% in size
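Rat TrxR1 (90 nM in the dispensed reagent) was pre-reduced with 400 uM NADPH for 5 min at room temperature, then incubated with compound for 15 min. After 400 uM selenite was added, NADPH fluorescence (Ex 340/Em 450 nm) was followed for 8 min.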
LDHA block – inhibitors of human lactate dehydrogenase A; P00338; activity change, % (values are at about 110 or 230 µM); purified LDHA, NADH/diaphorase-resazurin fluorescence; hits give low values; hit rate 0.15% among 480,000; in the data active = activity change below about -30%; inconclusive = mostly about -25% to -30%;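 also: plate controls were DMSO wells for no effect and wells without enzyme for full effect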
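LDH5 2 nM; NADH 0.06 mM, pyruvate 0.2 mM; 200 mM Tris pH 7.4, EDTA, Tween-20; 5 min RT. Detection: diaphorase 0.133 mg/mL + resazurin 37 µM, fluorescence ex540/em590 at 0 and 20 min; normalized to enzyme-free and DMSO wells.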
GALK inhibitor – inhibitors of human galactokinase. P51570. Purified GALK, Kinase-Glo residual ATP luminescence. Potency, µM (top dose mostly 57.5 µM), for inactives: top-dose activity change, negative = inhibition, usual class: inhibitors. hit rate 0.007% among 270,000; also: potency is read from the fitted curve at half-maximal effect; % is scaled to controls: 0 for no effect and ±100 for the full control effect
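Kinase-Glo Plus luminescence measured ATP left after a 1 h room-temperature reaction. The reaction used 5 nM GALK, 100 uM galactose and 35 uM ATP at pH 8.0 (20 mM HEPES, 5 mM MgCl2, 60 mM NaCl, 1 mM DTT, 0.01% BSA).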
a7 integrin act – activates integrin-mediated alleviation for muscular dystrophy; alpha7betagal myoblasts, beta-gal FDG fluorescence, 48 h; Potency, µM (highest dose often 38.3 µM), without a hit: at the top dose activation, usual class: activators; hit rate 0.064% among 350,000;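 also: potency is read from the fitted curve at half-maximal effect; 100% = response of the positive control SU9516; nearly all actives have a fitted effect of over 60% in size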
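alpha7betagal+/- myoblasts (passage 13, 250/well) treated 48 h at 37C with compounds at 1:260 dilution of DMSO stock. Lysed, then beta-galactosidase activity read as FDG fluorescence (ex 480/em 540) after 30 min, with pre-read for autofluorescence.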
PI4K2A inh – PI4K2A (human) kinase inhibition | hit rate 0.13% among 420,000 | activity change, negative = inhibition, % at 76.9 µM | Q9BTU6 | AID 1346378 | purified PI4K2A, ADP-Glo luminescence, 1 h; hits give low values; in the data active = activity change below about -50%; inconclusive = mostly about -30% to -49%;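 also: -100% = wells without enzyme as full effect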
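PI4K2A activity was measured by ADP-Glo luminescence: enzyme (4 ug/mL stock) and phosphatidylinositol (1.2 mM stock) in Tris pH 7.5/MgCl2/EGTA/Triton X-100 buffer were reacted with ATP (300 microM stock) for one hour at ambient temperature.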
TrxR1 substrate – is turned over as a substrate by rat TrxR1. O89049. Potency, µM (titrated, usually from 114 µM), inactives show at the top dose activity change, negative = substrate turnover. hit rate 0.01% among 390,000. purified TrxR1 substrate turnover, NADPH consumption readout. AID 588456; also: potency is read from the fitted curve at half-maximal effect; % is scaled to controls: 0 for no effect and ±100 for the full control effect; nearly all actives have a fitted effect of over 50% in size
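Rat TrxR1, dispensed at 90 nM, was prereduced with 400 uM NADPH (final) for 5 min at ~22 deg C, then incubated with compound 15 min before 400 uM selenite. A first-read NADPH fluorescence drop versus no-compound background flagged substrates.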
TRb-SRC2 inh – confirmation of human TRb-SRC2 interaction inhibitors | hit rate 50% among 30 | shares compounds with TrxR1 inh-1 | Potency, µM | AID 2444 | AlphaScreen TRb LBD-SRC2 peptide binding, luminescence; calls by dose curve
HepG2 tox – counter-screen for TRb-SRC2 inhibitors: HepG2 cytotoxicity; shares compounds with TrxR1 inh-1; HepG2 viability, ATP luminescence (CellTiter-Glo), 72 h; Potency, µM; hit rate 50% among 40; calls by dose curve
AR-SRC2 inh – AR-SRC2 (human) interaction inhibition, selectivity. AR-LBD Tx-SRC2-3 fluorescence polarization, 3 h. 25 tested, under 10 active. shares compounds with TrxR1 inh-1. AID 2448. calls only; call rule not given here
PPARg-DRIP2 inh – disrupts human PPARgamma binding to DRIP-2 peptide | shares compounds with TrxR1 inh-1 | PPARg LBD / Texas Red DRIP-2 peptide, fluorescence polarization, 3 h | Potency, µM | 25 tested, under 10 active | AID 2449; calls by dose curve
Target sequence (P37231 whole entry, looked up, the tested form may be a part): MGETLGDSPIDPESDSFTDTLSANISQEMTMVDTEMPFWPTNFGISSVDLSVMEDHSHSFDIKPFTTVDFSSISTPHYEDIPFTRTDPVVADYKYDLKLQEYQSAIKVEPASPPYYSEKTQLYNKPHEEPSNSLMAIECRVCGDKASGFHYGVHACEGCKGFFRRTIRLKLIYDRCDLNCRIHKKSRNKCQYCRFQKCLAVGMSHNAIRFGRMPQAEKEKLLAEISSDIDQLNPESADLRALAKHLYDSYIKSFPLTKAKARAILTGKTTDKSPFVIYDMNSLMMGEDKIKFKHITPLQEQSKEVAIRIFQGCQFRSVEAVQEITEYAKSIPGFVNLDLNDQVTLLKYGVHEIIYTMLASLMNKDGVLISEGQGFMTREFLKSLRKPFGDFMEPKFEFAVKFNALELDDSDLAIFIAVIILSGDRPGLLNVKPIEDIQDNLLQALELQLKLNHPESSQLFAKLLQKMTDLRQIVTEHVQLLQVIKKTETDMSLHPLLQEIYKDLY
VDR SRC2 FP – selectivity of TRb-SRC2 inhibitors: human vitamin D receptor-SRC2 inhibition; shares compounds with TrxR1 inh-1; VDR LBD/SRC2-3 peptide, fluorescence polarization, 3 h; Potency, µM; 25 tested, under 10 active; calls by dose curve
GR counterassay – glutathione reductase inhibition, TrxR1 selectivity check. shares compounds with TrxR1 inh-1. purified GR, DTNB reduction absorbance 405 nm kinetic. activity change, negative = inhibition, % at 57.1 µM. 55 tested, under 10 active
TrxR1 inh-2 – rat TrxR1 inhibition, primary screen retest; shares compounds with TrxR1 inh-1; recombinant TrxR1, NADPH fluorescence consumption, selenite substrate; Potency, µM, usual class: inhibitors; hit rate 50% among 55; AID 652023
TrxR1 insulin MOA – TrxR1 inhibitors: insulin reduction mechanism-of-action test | TrxR1 Trx-coupled insulin reduction, NADPH absorbance 340 nm | shares compounds with TrxR1 inh-1 | hit rate 20% among 55 | Potency, µM;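 active = compounds with a measured potency under 100 micromolar; inconclusive = filed, but no rule given; inactive = potency at or above that, or unmeasurable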
TrxR1 inh-3 – blocks rat TrxR1 reduction of DTNB | shares compounds with TrxR1 inh-1 | purified TrxR1, DTNB reduction, A412 | hit rate 90% among 55 | AID 652256 | Potency, µM;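 active = a half-inhibiting concentration could be measured and was below 100 µM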
Active calls of the source: *; i = inactive; ? = inconclusive; . = not tested or not shown; [ ] = dose if it differs, or a comment. Hits are enriched below; roughly 1.1% of the tested compounds scored in any of these assays. Unless noted, calls follow the shape of the dose curve; as a rule, active = well fitted curve in the direction sought with a large enough effect; inconclusive = small, poorly fitted or top-dose-only effect, or another doubt; inactive = no such curve, though single readings can be large; an effect the other way counts as inactive or inconclusive.

SMILES	TrxR1 inh-1	LDHA block	GALK inhibitor	a7 integrin act	PI4K2A inh	TrxR1 substrate	GR counterassay	TrxR1 inh-2	TrxR1 insulin MOA	TrxR1 inh-3	others
CC(C)OC(=O)c1cn(-c2ccccc2)nc1-c1ccco1	5µM*	0	-2%	32%	-11	8%	-13	?	i	2.5µM*
CCCC(C)N(C)CC(=O)N1CCN(c2oc(C)nc2C#N)CC1 (stereo unspecified)	.	2	.	.	.	.	.	.	.	.
COc1ccc(N(CC(=O)NC2CC3CCC2C3)S(=O)(=O)c2ccc(C)cc2)cc1 (stereo unspecified)	-9%	-7	4%	9%	0	-14%	.	.	.	.
CCCOc1cccc(C(=O)NC(=S)Nc2ccc(N3CCN(C)CC3)cc2)c1	79µM*	-12	1%	10%	177	-5%	-11	5.3*	i	i
COCc1nnc(NC(=O)Cn2ccc3c(Cl)cccc32)s1	.	-7	.	.	.	.	.	.	.	.
CCC(=O)Nc1cccc(NC(=S)NC(=O)c2cccc(C)c2)c1	11µM*	-14	2%	-20%	2	-5%	1	6*	i	1.3µM*
CCC(C(=O)Nc1nnc(CC2CCCC2)s1)c1ccccc1 (stereo unspecified)	.	2	.	.	.	.	.	.	.	.
CNc1ncnc2sc(-c3ccccc3)cc12	10%[57.1 µM]	0	0%	20%	3	40%	.	.	.	.
CCn1c(=NC(=O)CCS(=O)(=O)c2ccccc2)sc2cccc(OC)c21	13%	-3	-2%	-37%	5	9%	.	.	.	.
C[S+](=O)([O-])c1ccc(C(=O)OCC(=O)NC2C3CC4CC(C3)CC2C4)cc1 (stereo unspecified)	.	.	.	.	.	.	.	.	.	.	TRb-SRC2 inh=i;HepG2 tox=i;AR-SRC2 inh=i;PPARg-DRIP2 inh=i;VDR SRC2 FP=i
COc1ccc(N(C(=O)c2ccncc2)S(=O)(=O)c2cccc([N+](=O)[O-])c2)cc1	50µM*	-3	5%	18%	2	-3%	-7	9.5*	i	9.2µM*
Cc1ccc(C)c(C(=O)c2sc(Nc3cccc(F)c3)nc2N)c1	.	-1	.	.	.	.	.	.	.	.
O=C(COC(=O)c1cc([N+](=O)[O-])ccc1F)NC1C2CC3CC(C2)CC1C3 (stereo unspecified)	.	.	.	.	.	.	.	.	.	.	TRb-SRC2 inh=i;HepG2 tox=i;AR-SRC2 inh=i;PPARg-DRIP2 inh=i;VDR SRC2 FP=i
COc1ccc(C(=S)NCS(=O)(=O)c2ccc(C)cc2)cc1	4µM*	-1	1%	-3%	38	-3%	.	.	.	.
O=C1CCSc2ccc(C(=O)NO)cc2N1	.	-2	.	.	.	.	.	.	.	.
COc1cc(C(c2nnnn2C2CCCC2)N2CCc3ccccc3C2)ccc1O (stereo unspecified)	2µM*	7	2%	-28%	-2	7%[57.1 µM]	-3	2.1*	i	0.71µM*
CCOc1cccc(C(=O)NC(=S)Nc2ccccc2)c1	32µM*	1	2%	-16%	1	-15%	-3	6.7*	i	74µM*
O=C(/C=C/c1ccco1)NCC(=O)N/N=C/c1ccc(Cl)cc1	-21%	-15	0%	19%	-4	1%	.	.	.	.
O=C(CCCc1nc2ccccc2o1)NCc1ccccc1F	.	5	.	.	.	.	.	.	.	.
Cc1c(NC2=C(Cl)C(=O)N(c3ccccc3)C2=O)c(=O)n(-c2ccccc2)n1C	3.2µM*	5	-4%	1%	-16	1%	-18	2.7*	i	i
O=C(COC(=O)c1cc([N+](=O)[O-])ccc1Cl)NC1C2CC3CC(C2)CC1C3 (stereo unspecified)	.	.	.	.	.	.	.	.	.	.	TRb-SRC2 inh=i;HepG2 tox=i;AR-SRC2 inh=i;PPARg-DRIP2 inh=i;VDR SRC2 FP=i
O=C1c2ccccc2-c2ccccc21	.	-2	.	.	.	.	.	.	.	.
CCc1c(C)sc2nc(NCCO)n3nc(-c4ccco4)nc3c12	.	-8	.	.	.	.	.	.	.	.
O=C(CCN1CCCCC1)c1ccc2c(c1)OCO2	?	0	.	-59%	12	-6%	.	.	.	.
Cc1ccc(C(=O)c2sc(Nc3ccc(Cl)cc3C)nc2N)cc1	.	-10	.	.	.	.	.	.	.	.
